Structures are written as SMILES. The campaign covered roughly 37,000 compounds. About 2,800 (7.6%) were called active. About 1% were inconclusive and are not listed. The sample holds actives, similar compounds and a random draw of the others, so the mix is not that of the screen. Cut-off read from the data, not from the text of the source: active = inhibition above about 80%; inconclusive = no clear call, values can overlap the other calls; inactive = below that.

This assay is described as follows: NOMO-1 AML cell viability reduction, primary screen, STK33 inhibitor project, CellTiter-Glo luminescence (AID 2330). To be noted: NOMO-1 AML viability, 72 h, stronger effect = higher value, concentration not given here. On the technique in general: ATP-based viability assays read luminescence as a measure of living cells.
For `COc1ccc(N(CC(=O)Nc2ccccc2F)S(C)(=O)=O)cc1`, the inhibition (in general, the drop in the measured response relative to a control, in per cent) is 40.4% (inactive).

For the compound `C[C@@H]1CCCCO[C@H](CN(C)S(=O)(=O)c2ccccc2)[C@@H](C)CN([C@H](C)CO)C(=O)c2cc(NC(=O)Nc3ccc(F)cc3)ccc2O1`, the inhibition is 33.7% (inactive).

Regarding `CC(C)NC(=O)N(C)C[C@H]1Oc2c(NS(C)(=O)=O)cccc2C(=O)N([C@@H](C)CO)C[C@H]1C`, the inhibition was 12.9% (inactive).

With `C[C@H](CO)N1C[C@H](C)[C@H](CN(C)Cc2ccc(-c3ccccc3)cc2)Oc2ccc(NC(=O)Nc3ccc(F)cc3)cc2CC1=O`, the inhibition was 110% (active).

Consider `CCC(Oc1cccc(NC(=O)c2ccccc2[N+](=O)[O-])c1)C(=O)c1ccccc1` (centres undefined), for which the inhibition is 2.87% (inactive).

`C[C@H]1CN([C@@H](C)CO)C(=O)c2cc(NC(=O)Cn3cnnn3)ccc2O[C@@H]1CN(C)S(=O)(=O)c1cccs1`: the inhibition was -7.03% (inactive).

For `Cc1ccc(S(=O)(=O)Nc2ccc3c(c2)C(=O)N([C@H](C)CO)C[C@H](C)[C@H](CN(C)Cc2ccc(Cl)c(Cl)c2)O3)cc1`, the inhibition is 91% (active).

In the case of `C[C@@H]1CN([C@@H](C)CO)C(=O)c2cc(NC(=O)Nc3ccccc3)ccc2O[C@H]1CN(C)S(=O)(=O)c1ccccc1`, the inhibition is -0.0629% (inactive).

`COC(=O)c1cc(NC(=O)Cc2ccccc2[N+](=O)[O-])ccc1Cl`: the inhibition was 62.9% (inactive).

As to `COc1ccc(S(=O)(=O)Nc2cccc3c2O[C@@H](CN(C)Cc2ccc(-c4ccccc4)cc2)[C@H](C)CN([C@H](C)CO)C3=O)cc1`, the inhibition was 22.4% (inactive).

Consider `C[C@H](CO)N1C[C@H](C)[C@@H](CN(C)Cc2ccc(C(=O)Nc3ccccc3N)cc2)Oc2c(NC(=O)c3ccc(-c4nccs4)cc3)cccc2C1=O`, for which the inhibition was 138% (active).

Regarding `C[C@H](CO)N1C[C@H](C)[C@H](CN(C)S(=O)(=O)c2cn(C)cn2)Oc2c(NC(=O)c3ccncc3)cccc2C1=O`, the inhibition is 29.1% (inactive).

Take `C[C@H]1CN([C@@H](C)CO)C(=O)Cc2cc(NC(=O)Nc3cccc4ccccc34)ccc2O[C@@H]1CN(C)S(C)(=O)=O`: the inhibition was 0.688% (inactive).

On to `O=C(CSc1nnc(-c2cccs2)n1-c1ccccc1Cl)Nc1cccc(C(=O)O)c1`, for which the inhibition was -8.58% (inactive).

As for `C[C@H]1CN([C@@H](C)CO)C(=O)Cc2cc(NC(=O)Cc3cn(C)c4ccccc34)ccc2O[C@@H]1CN(C)Cc1ccccc1`, the inhibition was 32.3% (inactive).

On to `Cc1nc(SCC(=O)Nc2ccc(C(=O)O)cc2)[nH]c(=O)c1C`, for which the inhibition is 24.5% (inactive).

Regarding `C[C@@H]1CN([C@H](C)CO)C(=O)c2cccc(NC(=O)CCCCCC(=O)Nc3ccccc3N)c2O[C@@H]1CN(C)C(=O)Nc1ccccc1`, the inhibition is 7.63% (inactive).

Turning to `COC(=O)c1ccc(NCc2cc(O)ccc2O)cc1`, the inhibition was 96.2% (active).

For the compound `C[C@H](CO)N1C[C@H](C)[C@@H](CN(C)Cc2ccccc2)Oc2ccc(NC(=O)Nc3ccc4c(c3)OCO4)cc2C1=O`, the inhibition is 1.03% (inactive).

Turning to `C[C@@H]1CN([C@@H](C)CO)C(=O)c2cccc(NC(=O)c3nc4ccccc4s3)c2O[C@@H]1CN(C)Cc1ccc(Cl)c(Cl)c1`, the inhibition is 87.1% (active).

Consider `C[C@@H]1CN([C@@H](C)CO)C(=O)c2cc(NS(C)(=O)=O)ccc2O[C@H]1CN(C)C(=O)Nc1ccc(F)cc1`, for which the inhibition was 37.9% (inactive).

With `Cc1ccc(S(=O)(=O)N(C)CC(=O)Nc2ccc(C#N)cc2)cc1`, the inhibition is -13.1% (inactive).

For `CC(C)NC(=O)N(C)C[C@@H]1Oc2c(NC(=O)c3nc4ccccc4s3)cccc2C(=O)N([C@H](C)CO)C[C@H]1C`, the inhibition was -10.2% (inactive).

For the compound `CC(C)NC(=O)N(C)C[C@@H]1Oc2ccc(NC(=O)C3CCCCC3)cc2CC(=O)N([C@H](C)CO)C[C@@H]1C`, the inhibition was 27.6% (inactive).

With `C[C@@H]1CN([C@H](C)CO)C(=O)c2cc(NS(=O)(=O)c3ccc(F)cc3)ccc2O[C@@H]1CN(C)C(=O)Nc1cccc2ccccc12`, the inhibition was 15.5% (inactive).

Consider `O=C(NCc1cccnc1)c1cnn2c(C(F)F)cc(-c3ccccc3)nc12`, for which the inhibition is 11% (inactive).

`C[C@@H]1CN([C@H](C)CO)C(=O)c2cc(NC(=O)Cc3cn(C)c4ccccc34)ccc2O[C@H]1CN(C)S(C)(=O)=O`: the inhibition was 15.5% (inactive).

Take `C[C@@H]1CN([C@H](C)CO)C(=O)c2cc(NC(=O)CCCCCC(=O)Nc3ccccc3N)ccc2O[C@@H]1CN(C)S(=O)(=O)c1ccc(Cl)cc1`: the inhibition was 53.5% (inactive).

As to `CCn1c(SCC(=O)Nc2sc3c(c2C#N)CCCC3)nnc1-c1ccccc1O`, the inhibition is -7.99% (inactive).

As to `Cn1c(Cc2csc(N)n2)nnc1SC/C=C/c1ccccc1`, the inhibition is 23.5% (inactive).

Turning to `Nc1nnc(SCCN2C(=O)c3ccccc3S2(=O)=O)s1`, the inhibition was 32.8% (inactive).

Regarding `Cc1nnc(SCC(=O)Nc2cc(Cl)ccc2C)s1`, the inhibition was 22.1% (inactive).

As for `COc1ccc(S(=O)(=O)Nc2ccc3c(c2)CC(=O)N([C@H](C)CO)C[C@H](C)[C@H](CN(C)Cc2ccc(C(F)(F)F)cc2)O3)cc1`, the inhibition was 125% (active).

For `C[C@@H]1CN([C@@H](C)CO)C(=O)c2cccc(NC(=O)c3cnccn3)c2O[C@H]1CN(C)S(=O)(=O)c1cccs1`, the inhibition was 9.49% (inactive).
